This is part of a sample that, as a whole, favours compounds with a hit. Of some 83,000 tested, about 20% had one in any assay.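 The test compound was applied at a single concentration to cells in 96-well plates for 48 hours, and percent growth was recorded.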 Unmarked numbers belong to inactive results. The source made the active and inactive calls. The calls were made as follows: active = growth percent below 10; inactive = the rest.
Assays:
Experiment in all cases: NCI-60 one-dose screen, 48 h (100 = growth as untreated, 0 = no growth, -100 = all killed)
Settings in all cases: 10 µM unless noted
NCI-H23 lung = tested on: NCI-H23 lung
NCI-H322M lung = tested on: NCI-H322M lung
HOP-62 NSCLC = tested on: HOP-62 NSCLC
NCI-H460 lung = tested on: NCI-H460 lung
HOP-92 NSCLC = tested on: HOP-92 NSCLC
NCI-H522 lung = tested on: NCI-H522 lung
A549/ATCC NSCLC = tested on: A549/ATCC NSCLC
786-0 renal = tested on: 786-0 renal
DU-145 prostate = tested on: DU-145 prostate
K-562 leukemia = tested on: K-562 leukemia
MALME-3M melanoma = tested on: MALME-3M melanoma
MDA-MB-231 breast = tested on: MDA-MB-231 breast
RXF 393 renal = tested on: RXF 393 renal
SF-268 CNS = tested on: SF-268 CNS
SF-295 CNS = tested on: SF-295 CNS
SF-539 CNS = tested on: SF-539 CNS
UACC-257 melanoma = tested on: UACC-257 melanoma
M14 melanoma = tested on: M14 melanoma
HCT-15 colon = tested on: HCT-15 colon
COLO 205 colon = tested on: COLO 205 colon

SMILES | growth (NCI-H23 lung) [%] | growth (NCI-H322M lung) [%] | growth (HOP-62 NSCLC) [%] | growth (NCI-H460 lung) | growth (HOP-92 NSCLC) | growth (NCI-H522 lung) | growth (A549/ATCC NSCLC) | growth (786-0 renal) | growth (DU-145 prostate) | growth (K-562 leukemia) | growth (MALME-3M melanoma) | growth (MDA-MB-231 breast) | growth (RXF 393 renal) | growth (SF-268 CNS) | growth (SF-295 CNS) [%] | growth (SF-539 CNS) | growth (UACC-257 melanoma) | growth (M14 melanoma) | growth (HCT-15 colon) | growth (COLO 205 colon)
Cc1cccc2c(=O)c3c(sc12)c(N1CCNCC1)nc1ccccc13 | 80.4 | 74.5 | 73.6 | 80% | 53.7% | 82.6% | 78.3% | 78.1% | 67.5% | -23% (active) | 98.6% | 56.3% | 72.2% | 76.1% | 93.5 | 75.8% | 96.6% | 74% | 25.9% | 
COc1ccccc1C1=C(Br)C(=O)c2nc(C)ccc2C1=O | 93.4 | 100 | 106 | 99.4% | 86.3% | -38% (active) | 109% | 104% | 109% | 65% | 62.4% | 96.6% | 102% | 97.5% | 98.6 | 105% | 99.6% | 93.7% | 96.7% | 
Nc1nc2c(ncn2[C@@H]2O[C@H](CS)[C@@H](O)[C@H]2O)c(=O)[nH]1 | 102 | 93.3 | 100 | 102% | 103% | 97.4% | 96.6% | 106% | 105% | 97.2% | 97.5% | 99.3% | 111% | 99.7% | 98.2 | 102% | 94.7% | 102% | 101% | 
O=C1c2ccc3c4c(ccc(c24)C(=O)N1CCCCO)C(=O)N(CCCCO)C3=O | 80.5 | 90.9 | 83.9 | 89.6% | 16% | -13.4% (active) | 45.6% | 67.8% |  | 4.34% (active) | -7.29% (active) | 64.6% | 15.1% | 81.3% | 46.8 | 68.3% | -61% (active) | 23.2% | 48.5% | 5.81% (active)
O=C(/C=C/c1ccc(Cl)cc1)c1ccc(Nc2nc(NCCO)nc(N3CCOCC3)n2)cc1 | 94.8 | 90.8 | 89.6 | 98.1% | 98.6% | 87.2% | 68% | 90.6% | 92.9% | 44.5% | 99.5% | 84.3% | 71.3% | 82% | 94.5 | 90.4% | 101% | 105% | 44.8% | 
COc1cccc(/C(C#N)=C/c2nc3c(N4CCOCC4)nc(Cl)nc3n2C)c1 | 25.6 | 63.4 | 35.2 | 17.4% | -66.3% (active) | -64.7% (active) | 29.2% | -69.4% (active) | -77.6% (active) | 0.802% (active) | -45.2% (active) | -68.9% (active) | -84.9% (active) | -24.4% (active) | 85.7 | -20.2% (active) | -57.6% (active) | -54.3% (active) | -46.4% (active) | 
Cc1ccc(N=NC2C(=O)N(c3ccc(Cl)cc3)N(c3ccc(Cl)cc3)C2=O)cc1 | 95.6 | 97.4 | 89.2 | 99.8% | 101% | 85.1% | 99% | 108% | 107% | 94.1% | 98% | 91.7% | 113% | 100% | 93.9 | 100% | 86.8% | 102% | 98.3% | 
CNCCNc1nc2ccccc2c2c(=O)c3cccc(OC)c3sc12 | 47.1 | 33.8 | 34.1 | -68.2% (active) | 5.16% (active) | 27.5% | 17.9% | 26.5% | 12.6% | -39% (active) | 59.6% | 13.8% | 41.5% | 37.8% | 52.6 | 34.9% | 64% | -71.3% (active) | -39.9% (active) | 
Cc1ccc2sc3c(NCCCNCCO)nc4ccccc4c3c(=O)c2c1 | 75.2 | 73.1 | 50.9 | -81.6% (active) | 35.3% | 27.2% | 0.19% (active) | 54% | 4.48% (active) | -48.5% (active) | 85% | 23.8% | 44.5% | 47.7% | 84.2 | 78.6% | 72.7% | -44.3% (active) | -8.68% (active) | 

From PubChem BioAssay (NCI)
